RGS4 inh = inhibitors of human regulator of G protein signaling 4; Transcreener GDP fluorescence polarization, RGS4-accelerated GTP hydrolysis; Potency, µM (series often up to 114 µM), actives largely listed as inhibitors; 0.039% of 390,000 active; note: nearly all actives have a fitted effect of over 75% in size
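MLSMR compounds (23 nl, pin-transferred) preincubated 10 min at room temperature with a 500nM (2x) first reagent, then RGS4 at 900nM (2x) plus Transcreener GDP mix added; fluorescence polarization (620/688 nm) read before and after 90 min at 30 °C.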
TrxR1 substrate = is turned over as a substrate by rat TrxR1. Potency, µM (series often up to 114 µM). O89049. purified TrxR1 substrate turnover, NADPH consumption readout. 0.01% of 390,000 active; note: nearly all actives have a fitted effect of over 50% in size
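Rat TrxR1, dispensed at 90 nM, was prereduced with 400 uM NADPH (final) for 5 min at ~22 deg C, then incubated with compound 15 min before 400 uM selenite. A first-read NADPH fluorescence drop versus no-compound background flagged substrates.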
Eya2 inh = inhibitors of human Eya2 phosphatase activity | O00167 | recombinant Eya2, OMFP fluorescence dephosphorylation (OMFP is methylfluorescein phosphate) | Potency, µM (highest dose often 76.9 µM), hits mostly inhibitors | 0.006% of 330,000 active | AID 488837
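Eya2 protein (added as 0.2 uM solution) was preincubated with compound for 10 min at ambient temperature in 50 mM HEPES pH 7.5, 50 mM NaCl, 5 uM MgCl2, 0.05% BSA, 1 mM DTT. OMFP (added at 50 uM) then reacted 10 min; fluorescence read at 485/525 nm.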
GALK inh = galactokinase (human) inhibition | Potency, µM (titrated, usually from 57.5 µM), actives largely listed as inhibitors | AID 1868 | P51570 | 0.007% of 270,000 active | Purified GALK, Kinase-Glo residual ATP luminescence
Target sequence (P51570 whole entry, looked up): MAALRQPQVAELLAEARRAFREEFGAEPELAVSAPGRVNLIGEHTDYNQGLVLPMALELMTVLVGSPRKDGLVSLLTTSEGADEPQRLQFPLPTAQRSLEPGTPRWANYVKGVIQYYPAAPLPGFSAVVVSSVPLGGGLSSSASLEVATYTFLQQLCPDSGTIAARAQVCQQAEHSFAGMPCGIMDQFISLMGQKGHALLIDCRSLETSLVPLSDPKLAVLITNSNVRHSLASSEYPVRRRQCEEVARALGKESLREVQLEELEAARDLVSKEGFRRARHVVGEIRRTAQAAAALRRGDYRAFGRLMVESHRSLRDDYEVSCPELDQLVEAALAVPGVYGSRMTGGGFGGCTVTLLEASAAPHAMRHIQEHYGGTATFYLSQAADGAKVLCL
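Luminescence from leftover ATP (Ultra-Glo luciferase/luciferin) served as read-out after a 1 h room-temperature reaction of 5 nM GALK with 35 uM ATP and 100 uM galactose.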
USP2a block = USP2a (human) protease inhibition | USP2 core, Ub-CHOP2 coupled fluorogenic reporter, 485/531 | Potency, µM (highest dose often 38.3 µM), most hits filed as inhibitors | 0.01% of 330,000 active
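Deubiquitinase activity read as fluorescence (485/531 nm) after Ub-CHOP2 cleavage activates the enterokinase reporter on its substrate; USP2 core 10nM, Ub-CHOP2 and substrate 25nM each, 30min compound preincubation then 60min RT; data normalized to NEM, curves fitted.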
TrxR1 inh-1 = rat TrxR1 inhibition; O89049; Potency, µM (doses to about 114 µM), actives largely listed as inhibitors; AID 588453; recombinant rTrxR1, NADPH fluorescence consumption, selenite substrate; 1% of 390,000 active; note: nearly all actives have a fitted effect of over 65% in size
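Rat TrxR1 (90 nM in the dispensed reagent) was pre-reduced with 400 uM NADPH for 5 min at room temperature, then incubated with compound for 15 min. After 400 uM selenite was added, NADPH fluorescence (Ex 340/Em 450 nm) was followed for 8 min.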
GR counterassay = inhibits human glutathione reductase in TrxR1 counterassay | AID 652020 | 55 tested, under 10 active | activity change, negative = inhibition, % at 57.1 µM | shares compounds with TrxR1 inh-1 | purified GR, DTNB reduction absorbance 405 nm kinetic
TrxR1 inh-2 = validation of rat thioredoxin reductase 1 inhibitors. shares compounds with TrxR1 inh-1. recombinant TrxR1, NADPH fluorescence consumption, selenite substrate. Potency, µM, usual class: inhibitors. 50% of 55 active. AID 652023
TrxR1 insulin = TrxR1 inhibitors: insulin reduction mechanism-of-action test. shares compounds with TrxR1 inh-1. TrxR1 Trx-coupled insulin reduction, NADPH absorbance 340 nm. AID 652037. 20% of 55 active. Potency, µM;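 active = compounds with a measured potency under 100 micromolar; inconclusive = filed, but no rule given; inactive = potency at or above that, or unmeasurable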
TrxR1 inh-3 = blocks rat TrxR1 reduction of DTNB; purified TrxR1, DTNB reduction, A412; shares compounds with TrxR1 inh-1; Potency, µM; 90% of 55 active;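 active = a half-inhibiting concentration could be measured and was below 100 µM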
Each line names hits and unclear results; the compound was inactive in the other large screens (follow-up assays come after a bar, where shown). In the library only some 1% were active in any assay of this set; here they are far more common. Unless noted, calls come from the whole dose curve; as a rule, active = well fitted curve in the direction sought with a large enough effect; inconclusive = small, poorly fitted or top-dose-only effect, or another doubt; inactive = no such curve, though single readings can be large; an effect the other way counts as inactive or inconclusive.

Cc1c(NC2=C(Cl)C(=O)N(c3ccccc3)C2=O)c(=O)n(-c2ccccc2)n1C	TrxR1 inh-1 3.2µM | GR counterassay inactive | TrxR1 inh-2 2.7 | TrxR1 insulin inactive | TrxR1 inh-3 inactive
Cc1nn(C)c(C)c1/C=C(/C(=O)C(C)(C)C)n1cncn1	none
Cc1cccc(N2CCN(c3cc(C)nc4nnnn34)CC2C)c1 (stereo not drawn)	TrxR1 inh-1 32µM | GR counterassay inactive | TrxR1 inh-2 inconclusive | TrxR1 insulin 84µM | TrxR1 inh-3 0.11µM
Cc1ccc(-c2nc(C)sc2CC(=O)NCc2ccco2)cc1	TrxR1 inh-1 50µM | GR counterassay inactive | TrxR1 inh-2 5.3 | TrxR1 insulin inactive | TrxR1 inh-3 10µM
Cc1ccccc1NC(=S)NC(=O)CCc1ccccc1	TrxR1 inh-1 13µM | GR counterassay inactive | TrxR1 inh-2 3 | TrxR1 insulin inactive | TrxR1 inh-3 36µM
O=[N+]([O-])c1ccc(Cl)c(S(=O)(=O)Nc2cccc(S(=O)(=O)NC3=NCCC3)c2)c1	RGS4 inh inconclusive, TrxR1 inh-1 2.5µM (no result: GALK inh) | GR counterassay inactive | TrxR1 inh-2 0.6 | TrxR1 insulin inactive | TrxR1 inh-3 0.051µM

From PubChem
